In PubChem BioAssay (EPA / NIEHS):
Inconclusive results are not listed. Active and inactive are the calls of the source. Rule for the calls: active = hit-call score of the fitted dose curve at least 0.9, where 1 is the maximum; inconclusive = response in the unintended direction; inactive = score below 0.9.

These molecules were tested against human Vitamin D Receptor (VDR), VDR (gene 7421) (UniProt P11473) (assay: ATG_VDR_TRANS: Attagene TRANS-FACTORIAL HepG2 Assay for human Vitamin D Receptor (VDR) (AID 2283022)).
Procedure: ATG_TRANS is a cell-based, multiplexed-readout assay that uses HepG2, a human liver cell line, with measurements taken at 24 hours after chemical dosing in a 24-well plate.ATG_VDR_TRANS is one of 30 assay component(s) measured or calculated from the ATG_TRANS assay. It is designed to make measurements of mRNA induction, a form of inducible reporter, as detected with fluorescence intensity signals by Reverse transcription polymerase chain reaction (RT-PCR) and Capillary electrophoresis technology.Data from the assay component ATG_VDR_TRANS was analyzed into 1 assay endpoint. This assay endpoint, ATG_VDR_TRANS, was analyzed in the positive analysis fitting direction relative to DMSO as the negative control and baseline of activity. Using a type of inducible reporter, measures of mRNA for gain-of-signal activity can be used to understand the reporter gene at the transcription factor-level as they relate to the gene VDR. Furthermore, this assay endpoint can be referred to as a primary readout, because this assay has produced multiple assay endpoints where this one serves a reporter gene function. To generalize the intended target to other relatable targets, this assay endpoint is annotated to the nuclear receptor intended target family, where the subfamily is non-steroidal.
Human liver HepG2 cells are transiently transfected with multiple reporter transcription units (MRTUs) in 6-well plates using FuGene 6 reagent (Roche; 3 ml FuGene/1 mg DNA). The MRTU constructs are regulated by a cis-regulating element (promoter). […] A major difference between the CIS and TRANS system is that in CIS activities of endogenous TFs are measured, whereas the TRANS assay evaluates changes in activities of exogenous, chimeric NR-Gal4 proteins. […] At the end of 24 hour incubation, total RNA was isolated using TriZol reagent (Invitrogen). The isolated RNA is then reverse-transcribed using oligo(dT) primer and Mo-MLV reverse transcriptase (Invitrogen) with DNAse I (Ambion) treatment for 30 min. The one-tenth of the produced cDNA was amplified by PCR using Taq DNA polymerase (Invitrogen) and two reporter sequence-specific primers. The PCR products were fluorescently labeled by primer extension with 6-arboxyfluorescein (6-FAM) 5'-labeled reporter sequence-specific primer (2 min at 95 C, 20 s at 68 C and 10 min at 72 C) and these products were digested with 5U of HpaI (New England Biolabs) for 2h at 37 C. The fragments were purified using Qiaquick PCR columns (Qiagen), analyzed on an ABI 3130xL genetic analyzer (Applied Biosystems) with peak positions identified by using a set of X-rhodamine (ROX)-labeled MapMarker1000 molecular weight standards (BioVentures). The raw capillary electrophoresis data was processed using Attagraph software (Attagene).

Chain of human Vitamin D Receptor (VDR), VDR (gene 7421) (P11473 whole entry, looked up): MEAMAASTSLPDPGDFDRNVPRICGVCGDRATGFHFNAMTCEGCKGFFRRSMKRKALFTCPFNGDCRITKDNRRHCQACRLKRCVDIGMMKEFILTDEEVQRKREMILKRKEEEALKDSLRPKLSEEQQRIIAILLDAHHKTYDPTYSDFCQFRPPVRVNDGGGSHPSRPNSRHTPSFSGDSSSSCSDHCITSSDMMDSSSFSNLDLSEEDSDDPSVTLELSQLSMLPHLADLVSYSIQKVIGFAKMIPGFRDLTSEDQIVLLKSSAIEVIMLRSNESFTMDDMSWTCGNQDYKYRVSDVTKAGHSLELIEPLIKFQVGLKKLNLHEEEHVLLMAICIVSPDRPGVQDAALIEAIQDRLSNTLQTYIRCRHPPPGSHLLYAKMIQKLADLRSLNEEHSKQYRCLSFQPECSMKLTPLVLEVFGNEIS

SMILES | outcome
COC(=O)N(C(=O)N1CO[C@@]2(C(=O)OC)Cc3cc(Cl)ccc3C2=N1)c1ccc(OC(F)(F)F)cc1 | inactive
CCC(C)n1c(=O)[nH]c(C)c(Br)c1=O (stereo not given) | inactive
COCc1cnc(C2=NC(C)(C(C)C)C(=O)N2)c(C(=O)O)c1 (stereo not given) | inactive
CC1(C)CCC(=Cc2ccc(Cl)cc2)C1(O)Cn1cncn1 (stereo not given) | inactive
COC(=O)c1c(C(F)F)nc(C(F)(F)F)c(C2=NCCS2)c1CC(C)C | inactive
OC(c1ccc(Cl)cc1)(c1ccc(Cl)cc1)C(Cl)(Cl)Cl | inactive
CCOc1cc(C(C)(C)C)ccc1C1COC(c2c(F)cccc2F)=N1 (stereo not given) | inactive
CN/C(=N\[N+](=O)[O-])NCc1cnc(Cl)s1 | inactive
CC1(C)CON(Cc2ccccc2Cl)C1=O | inactive
CNC(=O)N(C)c1nnc(C(C)(C)C)s1 | inactive
COP(=S)(OC)Oc1ccc([N+](=O)[O-])c(C)c1 | inactive
CC(C)Nc1nc(Cl)nc(NC(C)C)n1 | inactive
Cn1c(-c2ccccc2)cc(-c2ccccc2)[n+]1C | inactive
CNC(=O)Oc1cccc2ccccc12 | inactive
CCOc1nc(F)cc2nc(S(=O)(=O)Nc3c(Cl)cccc3Cl)nn12 | inactive
CC(C)N1C(=O)c2ccccc2NS1(=O)=O | inactive
CCOP(=S)(OCC)Oc1nc(Cl)n(C(C)C)n1 | inactive
CSC(=O)c1c(C(F)F)nc(C(F)(F)F)c(C(=O)SC)c1CC(C)C | inactive
COCC(C)N(C(=O)CCl)c1c(C)csc1C (stereo not given) | inactive
CC1(C)C(C(=O)OC(C#N)c2cccc(Oc3ccccc3)c2)C1(C)C (stereo not given) | inactive
CCN(CC)c1nc(C)cc(OP(=S)(OC)OC)n1 | inactive
CCOc1nc(C(Cl)(Cl)Cl)ns1 | inactive
CS(=O)(=O)c1cc(C(F)(F)F)ccc1C(=O)c1cnoc1C1CC1 | inactive
COC(=O)NC(=S)Nc1ccccc1NC(=S)NC(=O)OC | inactive
Clc1nc(Cl)nc(Nc2ccccc2Cl)n1 | inactive
